Measurements reported in PubChem BioAssay (NCI).
Compounds without any hit were thinned out: in the full panel of roughly 83,000, 20% have a hit.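 How to read the values: 0–100, growth inhibition (40 = 60% inhibited); 0, no net growth; -100 to 0, cell death (-40 = 40% of starting cells died; -100 = all dead).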 Values without a mark were called inactive. Activity calls are given as the source filed them. How the source made its calls: active means growth percent below 10; inactive means the rest.

tested on: COLO 205 colon; assay: NCI-60 one-dose screen, 48 h (100 = growth as untreated, 0 = no growth, -100 = all killed); settings: 10 µM unless noted

Row | Structure (SMILES) | growth
1 | CCCCC(CC)OC(=O)C(Br)CC (stereo unspecified) | 111%
2 | O=C1/C(=C/c2ccccc2)Oc2ccc(O)c(I)c21 | 120%
3 | COC(=O)c1cc2cc(-c3ccc(OC)cc3)cnc2[nH]1 | 0.277% (active)
4 | c1coc(CNc2ccnc(Nc3ccc(OCCN4CCCCC4)cc3)n2)c1 | 89.5%
5 | COc1ccc2[nH]c(C(=O)OCc3ccc4c(Cl)cc(Cl)c(O)c4n3)cc2c1 | -75% (active)
6 | CCOC(=O)C1CCNC(=O)C1=O (stereo unspecified) | 114%
7 | O=C(O)C1CCCCN1c1nc(Cl)nc(Cl)n1 (stereo unspecified) | 106%
8 | C=C1CCC2C(C)(CO)C(O)CCC2(C)C1CC(NCc1ccccc1)C1=CCOC1=O (stereo unspecified) | 103%
9 | CCCCCCCCCCCC(=O)NCCC[N+](C)(C)CC(=O)[O-] | 88.7%
10 | CN(CCCCCl)P(=O)(OCc1ccc([N+](=O)[O-])o1)C(F)(F)C[C@H](NC(=O)CNC(=O)c1ccc(N=[N+]=[N-])cc1)C(=O)NCCc1ccc(O)cc1 (stereo partly specified) | 36.9%
11 | NC(N)=Nc1nc2ccccc2o1 | 138%
